Data on 47 compounds can be found in the supplement of paper PMC6331611.

For the test, the system named is Salmonella enterica serovar Typhimurium SL1344. Nature of the test: normalized intracellular growth (luminescence, IQM-normalized) in RAW264.7 macrophages (fraction of plate interquartile mean); higher = more bacterial growth (less inhibition). As to conditions: 10 µM.

± gives the standard deviation of the averaged measurements. Over roughly 1,600 compounds, “normalized intracellular growth (luminescence, IQM-normalized) in RAW264.7 macrophages” has its median near 1; the lowest 2% begin near 0.43. The sample holds the lowest values, similar compounds and a random draw of the others, so the mix is not that of the screen.

Take `CCCNC(C)(C)COC(=O)c1ccccc1`: the normalized intracellular growth worked out at 0.828 ± 0.083 (time point: T3 (3 h)) and 0.1174 ± 0.0011 (time point: Tfinal (~6 h)).

In turn, `CN(C)c1ccc(O)c2c1C[C@H]1C[C@H]3[C@H](N(C)C)C(O)=C(C(N)=O)C(=O)[C@@]3(O)C(O)=C1C2=O` registered a normalized intracellular growth (time point: T3 (3 h)) of 1.01 ± 0.091 and a normalized intracellular growth (time point: Tfinal (~6 h)) of 0.33 ± 0.14.

With `C=NC(C(=O)NC1C(=O)N2C1SC(C)(C)C2C(=O)O)c1ccccc1` (centres undefined), the normalized intracellular growth was 0.959 ± 0.021 (time point: T3 (3 h)) and 1.04 ± 0.011 (time point: Tfinal (~6 h)).

With `CC(=O)N[C@@H](CCC(N)=O)C(=O)O`, the normalized intracellular growth runs as follows: (time point: T3 (3 h)) 0.959 ± 0.023; (time point: Tfinal (~6 h)) 0.942 ± 0.11.

As to `CN(C)[C@@H]1C(O)=C(C(N)=O)C(=O)[C@@]2(O)C(O)=C3C(=O)c4c(O)cccc4[C@@](C)(O)[C@H]3C[C@@H]12`, the normalized intracellular growth runs as follows: (time point: T3 (3 h)) 0.598 ± 0.062; (time point: Tfinal (~6 h)) 0.209 ± 0.048.

For `O.O.O=C([O-])CN(CCN(CC(=O)[O-])CC(=O)O)CC(=O)O.[Na+].[Na+]`, the normalized intracellular growth runs as follows: (time point: T3 (3 h)) 0.978 ± 0.021; (time point: Tfinal (~6 h)) 1.02 ± 0.013.

Turning to `CC12CCC(CC1)C(C)(C)O2`, the normalized intracellular growth (time point: T3 (3 h)) is 1.02 ± 0.024 and the normalized intracellular growth (time point: Tfinal (~6 h)) worked out at 0.96 ± 0.18.

Regarding `CN(C)[C@@H]1C(O)=C(C(N)=O)C(=O)[C@@]2(O)C(O)=C3C(=O)c4c(O)ccc(Cl)c4[C@@](C)(O)[C@H]3C[C@@H]12`, the normalized intracellular growth (time point: T3 (3 h)) turned out to be 0.846 ± 0.031 and the normalized intracellular growth (time point: Tfinal (~6 h)) amounted to 0.23 ± 0.02.

For the compound `CN(C)c1cc(NC(=O)CNC(C)(C)C)c(O)c2c1C[C@H]1C[C@H]3[C@H](N(C)C)C(O)=C(C(N)=O)C(=O)[C@@]3(O)C(O)=C1C2=O`, the normalized intracellular growth (time point: T3 (3 h)) is 1.01 ± 0.05 and the normalized intracellular growth (time point: Tfinal (~6 h)) came out at 1.02 ± 0.18.

Take `Nc1nccs1`: the normalized intracellular growth was 1.03 ± 0.072 (time point: T3 (3 h)) and 0.911 ± 0.12 (time point: Tfinal (~6 h)).

In the case of `NS(=O)(=O)c1ccc(C(=O)O)cc1`, the normalized intracellular growth is 1.006 ± 0.0098 (time point: T3 (3 h)) and 0.964 ± 0.076 (time point: Tfinal (~6 h)).

As to `O=C(OCc1ccccc1)c1ccccc1`, the normalized intracellular growth runs as follows: (time point: T3 (3 h)) 0.966 ± 0.057; (time point: Tfinal (~6 h)) 0.928 ± 0.069.

Consider `NCCC[C@H](N)C(=O)O`, for which the normalized intracellular growth reads like this: (time point: T3 (3 h)) 0.972 ± 0.048; (time point: Tfinal (~6 h)) 0.966 ± 0.13.

`CN(C)[C@@H]1C(O)=C(C(=O)NCN2CCCC2)C(=O)[C@@]2(O)C(O)=C3C(=O)c4c(O)cccc4[C@@](C)(O)[C@H]3C[C@@H]12` showed a normalized intracellular growth (time point: T3 (3 h)) of 0.973 ± 0.013 and a normalized intracellular growth (time point: Tfinal (~6 h)) of 0.683 ± 0.41.

Consider `C=C1c2cccc(O)c2C(=O)C2=C(O)[C@]3(O)C(=O)C(C(N)=O)=C(O)[C@@H](N(C)C)[C@@H]3[C@@H](O)[C@H]12`, for which the normalized intracellular growth came out at 0.979 ± 0.029 (time point: T3 (3 h)) and 0.103 ± 0.039 (time point: Tfinal (~6 h)).

As to `CCCCC(CC)CCC(CC(C)C)OS(=O)(=O)O` (centres undefined), the normalized intracellular growth by setting is: (time point: T3 (3 h)) 1.03 ± 0.031; (time point: Tfinal (~6 h)) 1.1 ± 0.03.

`CN(C)CCc1c[nH]c2ccc(CS(=O)(=O)N3CCCC3)cc12`: the normalized intracellular growth is, setting by setting: (time point: T3 (3 h)) 0.989 ± 0.027; (time point: Tfinal (~6 h)) 1.14 ± 0.15.

As to `OCc1ccccn1`, the normalized intracellular growth by setting is: (time point: T3 (3 h)) 1.02 ± 0.06; (time point: Tfinal (~6 h)) 0.892 ± 0.1.

For `CC(O)(CC(=O)O)CC(=O)O`, the normalized intracellular growth (time point: T3 (3 h)) was 0.971 ± 0.034 and the normalized intracellular growth (time point: Tfinal (~6 h)) amounted to 1.02 ± 0.061.

Turning to `FC(F)(F)COCC(F)(F)F`, the normalized intracellular growth runs as follows: (time point: T3 (3 h)) 0.946 ± 0.09; (time point: Tfinal (~6 h)) 0.9 ± 0.27.

Consider `Nc1ccc(S(N)(=O)=O)cc1`, for which the normalized intracellular growth (time point: T3 (3 h)) turned out to be 0.9673 ± 0.006 and the normalized intracellular growth (time point: Tfinal (~6 h)) amounted to 1.07 ± 0.1.

Consider `Cc1ncc([N+](=O)[O-])n1C`, for which the normalized intracellular growth reads like this: (time point: T3 (3 h)) 0.936 ± 0.053; (time point: Tfinal (~6 h)) 0.98 ± 0.1.

On to `Cc1c(C)c2c(c(C)c1O)CCC(C)(CCCC(C)CCCC(C)CCCC(C)C)O2` (stereo not drawn) [alpha-TOCHOPHEROL], for which the normalized intracellular growth was 0.999 ± 0.14 (time point: T3 (3 h)) and 1.1 ± 0.13 (time point: Tfinal (~6 h)).

In the case of `CCCCC/C=C/CCC(=O)N[C@H]1[C@H](Oc2c3cc4cc2Oc2ccc(cc2Cl)[C@@H](O[C@@H]2O[C@H](CO)[C@@H](O)[C@H](O)[C@H]2NC(C)=O)[C@@H]2NC(=O)[C@H](NC(=O)[C@@H]4NC(=O)[C@H]4NC(=O)C(Cc5ccc(c(Cl)c5)O3)NC(=O)[C@H](N)c3ccc(O)c(c3)Oc3cc(O)cc4c3)c3ccc(O)c(c3)-c3c(OC4O[C@H](CO)[C@@H](O)[C@H](O)[C@@H]4O)cc(O)cc3[C@@H](C(=O)O)NC2=O)O[C@H](CO)[C@@H](O)[C@@H]1O` (some centres undefined) [TEICOPLANIN [A(2-1) shown]], the normalized intracellular growth runs as follows: (time point: T3 (3 h)) 0.955 ± 0.07; (time point: Tfinal (~6 h)) 1.07 ± 0.065.

Take `CN(C)[C@@H]1C(O)=C(C(N)=O)C(=O)[C@@]2(O)C(O)=C3C(=O)c4c(O)cccc4[C@@](C)(O)[C@H]3[C@H](O)[C@@H]12`: the normalized intracellular growth (time point: T3 (3 h)) is 1.01 ± 0.074 and the normalized intracellular growth (time point: Tfinal (~6 h)) was found to be 0.0331 ± 0.014.

The compound `C=C1c2c(Cl)ccc(O)c2C(=O)C2=C(O)[C@]3(O)C(=O)C(C(N)=O)=C(O)[C@@H](N(C)C)[C@@H]3[C@@H](O)[C@H]12.O=C(O)c1cc(S(=O)(=O)O)ccc1O` displayed a normalized intracellular growth (time point: T3 (3 h)) of 1.01 ± 0.065 and a normalized intracellular growth (time point: Tfinal (~6 h)) of 0.0256 ± 0.0064.

For the compound `CC(=O)Nc1ccc(C(=O)O)cc1`, the normalized intracellular growth worked out at 1.06 ± 0.055 (time point: T3 (3 h)) and 0.967 ± 0.1 (time point: Tfinal (~6 h)).

Regarding `CC1=C(C/C=C(\C)CCC[C@H](C)CCC[C@H](C)CCCC(C)C)C(=O)c2ccccc2C1=O`, the normalized intracellular growth (time point: T3 (3 h)) turned out to be 0.968 ± 0.067 and the normalized intracellular growth (time point: Tfinal (~6 h)) turned out to be 1.08 ± 0.064.

For the compound `O=C(O)CN1C(=O)c2cccc3cccc(c23)C1=O`, the normalized intracellular growth stood at 0.914 ± 0.099 (time point: T3 (3 h)) and 1.05 ± 0.096 (time point: Tfinal (~6 h)).

`O=C(OOC(=O)c1ccccc1)c1ccccc1`: the normalized intracellular growth (time point: T3 (3 h)) is 1 ± 0.017 and the normalized intracellular growth (time point: Tfinal (~6 h)) turned out to be 1.05 ± 0.037.

On to `C[C@H]1c2cccc(O)c2C(=O)C2=C(O)[C@]3(O)C(=O)C(C(N)=O)=C(O)[C@@H](N(C)C)[C@@H]3[C@@H](O)[C@@H]21`, for which the normalized intracellular growth by setting is: (time point: T3 (3 h)) 0.73 ± 0.065; (time point: Tfinal (~6 h)) 0.173 ± 0.025.

Turning to `NCc1ccc(S(N)(=O)=O)cc1`, the normalized intracellular growth turned out to be 0.686 ± 0.071 (time point: T3 (3 h)) and 0.0766 ± 0.0043 (time point: Tfinal (~6 h)).

As to `Nc1ccc(S(=O)(=O)O)cc1.Nc1ccc(S(=O)(=O)O)cc1.[Zn]`, the normalized intracellular growth runs as follows: (time point: T3 (3 h)) 1.01 ± 0.047; (time point: Tfinal (~6 h)) 1.15 ± 0.099.

Take `O=c1[nH]c(=O)c2ccccc2o1`: the normalized intracellular growth runs as follows: (time point: T3 (3 h)) 0.963 ± 0.026; (time point: Tfinal (~6 h)) 1.02 ± 0.078.

In the case of `CC(C)(O/N=C(\C(=O)N[C@@H]1C(=O)N2C(C(=O)[O-])=C(C[n+]3ccccc3)CS[C@H]12)c1csc(N)n1)C(=O)O`, the normalized intracellular growth reads like this: (time point: T3 (3 h)) 0.997 ± 0.078; (time point: Tfinal (~6 h)) 0.806 ± 0.12.

Take `CN(C)[C@@H]1C(O)=C(C(N)=O)C(=O)[C@@]2(O)C(O)=C3C(=O)c4c(O)ccc(Cl)c4[C@@H](O)[C@H]3C[C@@H]12`: the normalized intracellular growth by setting is: (time point: T3 (3 h)) 0.727 ± 0.11; (time point: Tfinal (~6 h)) 0.176 ± 0.0084.

Turning to `Nc1ncnc(Nc2ccc(Cl)cc2)n1`, the normalized intracellular growth by setting is: (time point: T3 (3 h)) 1.1 ± 0.074; (time point: Tfinal (~6 h)) 0.945 ± 0.42.

In the case of `C=C1CC[C@H](O)C/C1=C/C=C1\CCC[C@]2(C)[C@@H]([C@H](C)/C=C/[C@H](C)C(C)C)CC[C@@H]12`, the normalized intracellular growth turned out to be 1.04 ± 0.059 (time point: T3 (3 h)) and 1.2 ± 0.086 (time point: Tfinal (~6 h)).

With `C[C@H]1[C@H](NC(=O)/C(=N\OC(C)(C)C(=O)O)c2csc(N)n2)C(=O)N1S(=O)(=O)O`, the normalized intracellular growth (time point: T3 (3 h)) was 0.992 ± 0.04 and the normalized intracellular growth (time point: Tfinal (~6 h)) stood at 0.2 ± 0.016.

For the compound `O=C(NCc1ccccc1)OCCO`, the normalized intracellular growth (time point: T3 (3 h)) came out at 1.24 ± 0.071 and the normalized intracellular growth (time point: Tfinal (~6 h)) came to 1.33 ± 0.083.

The compound `CCCCCNC(=N)N/N=C/c1c[nH]c2ccc(OC)cc12` came in with a normalized intracellular growth (time point: T3 (3 h)) of 1.05 ± 0.1 and a normalized intracellular growth (time point: Tfinal (~6 h)) of 1.08 ± 0.037.

With `CCC(=O)Oc1ccc2c(c1)CC[C@@H]1[C@@H]2CC[C@]2(C)[C@@H](OC(=O)CC)CC[C@@H]12`, the normalized intracellular growth (time point: T3 (3 h)) was 0.977 ± 0.092 and the normalized intracellular growth (time point: Tfinal (~6 h)) came to 0.934 ± 0.089.

Take `O=C([O-])C(O)[C@H](O)[C@@H](O)[C@H](O)[C@H](O)CO.O=C([O-])C(O)[C@H](O)[C@@H](O)[C@H](O)[C@H](O)CO.[Ca+2]` (some centres undefined): the normalized intracellular growth is 1.04 ± 0.019 (time point: T3 (3 h)) and 1.06 ± 0.18 (time point: Tfinal (~6 h)).

For the compound `Cc1c(OCC(F)(F)F)ccnc1C[S@@+]([O-])c1nc2ccccc2[nH]1`, the normalized intracellular growth amounted to 0.98 ± 0.076 (time point: T3 (3 h)) and 1.18 ± 0.11 (time point: Tfinal (~6 h)).

With `CC1=C(C)C(=O)C(C(CCCCCC(=O)O)c2ccccc2)=C(C)C1=O` (centres undefined), the normalized intracellular growth was found to be 0.994 ± 0.042 (time point: T3 (3 h)) and 1.18 ± 0.085 (time point: Tfinal (~6 h)).

Turning to `NC(=O)c1cc[n+](CC2=C(C(=O)O)N3C(=O)[C@@H](NC(=O)[C@@H](c4ccccc4)S(=O)(=O)[O-])[C@H]3SC2)cc1`, the normalized intracellular growth by setting is: (time point: T3 (3 h)) 0.999 ± 0.056; (time point: Tfinal (~6 h)) 1.05 ± 0.028.

Consider `CCOc1ccc(NC(=O)CC(C)O)cc1` (centres undefined), for which the normalized intracellular growth came out at 0.969 ± 0.045 (time point: T3 (3 h)) and 1.202 ± 0.0076 (time point: Tfinal (~6 h)).
